Bioassay records as filed in PubChem.
Sampled rows, rich in hits. Any-hit rate of the full collection: about 4.5%.
DAX1 inh-1: blocks DAX1 repression of SF-1 activated StAR promoter; 370,000 compounds, 1.1% hits; inhibition, % at 6.8 µM; HEK293T StAR-luciferase reporter, SF-1/DAX-1 repression relief;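 active = inhibition above the mean over all tested compounds plus 3 SD, cut at about 3.6% in these data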;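 note: higher inhibition means more luminescence from relief of DAX-1 repression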
hgDAF-12 ag: agonists of H. glycines DAF-12 nuclear receptor; HEK293 GAL4-hgDAF12 UAS-luciferase reporter, agonist luminescence; normalized to butyrate control; activation, % at 6.8 µM; 370,000 compounds, 1.8% hits; AID 687014;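 active = activation above a cutoff set at the mean of all screened compounds plus 3 SD, cut at about 10% in these data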
FXN GAA850 act: activators of GAA850 frataxin (FXN) promoter. HEK293 lucGAA850 FXN promoter luciferase reporter, 24 h; percent of 10 µM SAHA response. activation, % at 6 µM. 360,000 compounds, 0.56% hits. AID 540364;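 active = activation above the average of all compounds screened plus 3 SD, cutoff fixed separately per campaign, cut at about 7.5% in these data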
hcDAF12 agonist: activates DAF-12 receptor from parasite H. contortus. activation, % at 6.8 µM. 370,000 compounds, 1.4% hits. AID 652067. HEK293 hcDAF-12 lit1-tk-luc reporter, luminescence; 0% DMSO, 100% Δ7-dafachronic acid;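 active = activation above the mean of all tested compounds plus 3 SD, cut at about 5.5% in these data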
ssDAF-12 act: activates DAF-12 receptor from parasite S. stercoralis. HEK293 ssDAF-12/GRIP1 lit1-tk-luc reporter, luminescence; % of 3 µM dafachronic acid response. activation, % at 6.8 µM. 370,000 compounds, 1% hits;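 active = activation above the mean over all tested compounds plus 3 SD, cut at about 0.9% in these data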
DAX1 inh-2: NR0B1 (DAX1) inhibition | P51843 | HEK293 Gal4-DAX1 luciferase reporter, luminescence | inhibition, % at 6.75 µM | 340,000 compounds, 0.99% hits | AID 504766;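 active = inhibition above the mean over all tested compounds plus 3 SD, cut at about 4.2% in these data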;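 note: inhibition shows as a rise in luminescence from relieved DAX1 repression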
Target sequence (P51843 207-470 limits assumed): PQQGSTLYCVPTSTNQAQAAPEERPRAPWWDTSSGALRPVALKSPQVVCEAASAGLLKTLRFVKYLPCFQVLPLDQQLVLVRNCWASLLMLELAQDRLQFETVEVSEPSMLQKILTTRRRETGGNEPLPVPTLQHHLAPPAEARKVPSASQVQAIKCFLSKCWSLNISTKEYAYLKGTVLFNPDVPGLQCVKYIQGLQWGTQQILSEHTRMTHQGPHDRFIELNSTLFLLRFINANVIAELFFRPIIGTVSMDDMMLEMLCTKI
Each line names hits and unclear results; the compound was inactive in the other large screens.

O[C@H](COc1ccc(C(F)(F)F)cc1)CN1CCC(C(O)(c2ccccc2)c2ccccc2)CC1	none (no result: FXN GAA850 act, DAX1 inh-2)
COc1ccc(CN2C3=N[C@H](c4ccccc4)CC(=O)N3/C(=C\c3ccccc3)C2c2ccco2)c(OC)c1 (stereo partly specified)	none (no result: FXN GAA850 act, DAX1 inh-2)
COc1ncc(-c2cc(C(C)=O)c3n(c2=O)CCC3)c(OC)n1	none (no result: FXN GAA850 act, DAX1 inh-2)
Cc1cccc(-n2c(C)cc(/C=N/NC(=O)c3cccc([N+](=O)[O-])c3C)c2C)c1	none
Cc1ccc(C(=O)Nc2nc3ccccc3[nH]2)cc1	none
CCOC(=O)NC(Nc1ccc(C)cn1)(C(F)(F)F)C(F)(F)F	none
CC1=C(C(=O)OCC2CCCO2)C(c2coc3ccc(C)cc3c2=O)C2=C(CCCC2=O)N1 (stereo unspecified)	ssDAF-12 act 1.7
c1ccc2sc(SCSc3nc4ccccc4s3)nc2c1	none
CCCCCCCCN1C(=O)[C@@H](CC(=O)NCCCN2CCCC2=O)C[C@@]2(C(=O)OC)C1=C[C@H](C1CCCC1)O[C@@H]2C	none (no result: FXN GAA850 act, DAX1 inh-2)
Cc1ccc2nc(-c3ccc(NC(=O)CSc4nnc(-c5ccccc5)n4Cc4ccco4)cc3)sc2c1	hgDAF-12 ag 12 (no result: FXN GAA850 act, DAX1 inh-2)
CC(C)CCN1CCN(Cc2cccs2)CC1CCO (stereo unspecified)	none
O=[N+]([O-])c1ccccc1-c1ccc(C(=S)N2CCN(c3ccccc3)CC2)o1	ssDAF-12 act 1.7
CC1(C)CCC(=O)N2CC[C@H]3c4cc5ccccc5nc4C[C@@H]1[C@H]32	none
c1ccc(-c2cnc(-c3ccccn3)nn2)cc1	hgDAF-12 ag 11
CS(=O)(=O)Nc1ccc(C(=O)NCCc2ccccc2)cc1	hgDAF-12 ag 11
CCN(C[C@H]1N[C@@](C)(C(=O)OC)[C@H]2C(=O)N(Cc3ccccc3)C(=O)[C@@H]12)C(=O)C1CCCCC1	none
Cc1ncoc1C(=O)Nc1ncc([N+](=O)[O-])s1	hgDAF-12 ag 12
c1ccc2c(c1)Cc1cc(CN3CCOCC3)ccc1-2	hgDAF-12 ag 13
O=C(Nc1nccs1)c1ccc(-c2ccc(Cl)cc2Cl)o1	none
CCCCCN(C(=O)CCC(=O)OC(C)C(=O)Nc1ccccc1C)c1c(N)n(CCCC)c(=O)[nH]c1=O (stereo unspecified)	none
O=C(CSc1nnc(-c2cccs2)n1-c1cccc(Cl)c1)c1cccc2c1OCCO2	DAX1 inh-2 6.1
Cc1[nH]n(-c2ccccc2)c(=O)c1C(c1cccc([N+](=O)[O-])c1)c1c(C)[nH]n(-c2ccccc2)c1=O	hcDAF12 agonist 6.7
Cc1nc(C2COc3ccccc3O2)sc1C(=O)O (stereo unspecified)	DAX1 inh-2 5.5
OCc1ccccc1O[C@@H]1O[C@H](CO)[C@@H](O)[C@H](O)[C@H]1O	none
CCn1c(=O)n(CC(=O)N2CCCN(Cc3ccccc3)CC2)c(=O)c2ccccc21	none (no result: FXN GAA850 act, DAX1 inh-2)
CCOc1ccc(C(=O)Nc2ccc(Cl)cn2)cc1Cl	hgDAF-12 ag 12.6
CCN1CCSc2ccc(C(=O)Nc3ccc(NC(C)=O)cc3)cc21	none
CC1CCCCN1C(=O)Nc1ccccc1Cl (stereo unspecified)	DAX1 inh-2 5.1
CCOc1ccc(-c2noc(-c3csc([C@@H]4C[C@H](O)[C@@H](CO)O4)n3)n2)cc1	none (no result: DAX1 inh-2)
O=C(NCCO)c1nc2ccccc2s1	ssDAF-12 act 1.0
Cc1ccc2oc(=O)c3cc(C(=O)NCc4ccco4)sc3c2c1	DAX1 inh-2 6.1
COC[C@@H]1CCCN1c1cccc2c1S(=O)(=O)N(C1CC1)CCCO2	none (no result: FXN GAA850 act, DAX1 inh-2)
CCN(CC)CCn1c(NS(=O)(=O)c2ccc(Cl)cc2)nc2ccccc21	none
CN(C)C(=O)N1CCN(c2nc(-c3ccccc3)cs2)CC1	DAX1 inh-2 4.6
Fc1ccc(NC(=S)NCc2cccnc2)cc1	none
COc1cc(/C=C/[N+](=O)[O-])ccc1OC(=O)/C=C/c1ccc(F)cc1	FXN GAA850 act 8.7
CCOC(=O)CNC(=O)c1ccc(OCC(F)(F)F)cc1	hgDAF-12 ag 13.1
Cc1ccccc1Nc1nc(N)nc(COC(=O)c2cccn2C)n1	DAX1 inh-2 5.5
O=C(Nc1ccc2c(c1)C(=O)OC2)c1ccc(Cl)cc1Cl	hcDAF12 agonist 5.6
Clc1ccc(NC2(c3nnnn3C3CCCCC3)CCCCC2)cc1	DAX1 inh-2 4.7
CNS(=O)(=O)c1ccc(C(C)(C)C)cc1	none
COC[C@H]1O[C@]2(c3ccccc3)CO[C@H]1[C@@H](/C=C/c1ccccc1)C2	none (no result: FXN GAA850 act, DAX1 inh-2)
Cc1ccc(Nc2nnc(SCC(=O)Nc3ccccc3[N+](=O)[O-])s2)cc1	none
O=C(COC(=O)/C=C/c1cccs1)Nc1nc(-c2ccccc2)cs1	hcDAF12 agonist 5.8
CCOC(=O)C1CCCN(C(=O)CC(c2ccccc2)c2ccccc2)C1 (stereo unspecified)	none
O=C(Nc1ccccc1C(=O)O)c1ccc(NC(=O)C2CCCO2)cc1 (stereo unspecified)	none
COc1ccc(-c2ccc(C(=O)Nc3ccc4c(c3)OCO4)c3occc23)c(C)c1	hgDAF-12 ag 13.2 (no result: DAX1 inh-2)
Cc1cc2nc(-c3nnnn3C3CCCCC3)c(=O)[nH]c2cc1C	none (no result: FXN GAA850 act, DAX1 inh-2)
CC(C)NC(=O)NC1CCN(CC(=O)Nc2ccc3c(c2)OCCO3)CC1	none (no result: FXN GAA850 act, DAX1 inh-2)
Nn1c(SCC(=O)Nc2nccs2)nnc1-c1cc(-c2ccccc2)n[nH]1	hgDAF-12 ag 11 (no result: FXN GAA850 act, DAX1 inh-2)
COC(=O)[C@]12C[C@H](CC(=O)N3CCCC3)C(=O)N(Cc3cccc4ccccc34)C1=C[C@H](C(C)C)O[C@@H]2C1CC1	none (no result: FXN GAA850 act, DAX1 inh-2)
COc1ccc(-c2cc3ncnc(Cl)c3s2)cc1	hgDAF-12 ag 11
COc1cc2c(cc1NC(=O)CSc1ccccn1)oc1ccccc12	hcDAF12 agonist 6.5
Fc1ccc2[nH]c3c(Cl)ncnc3c2c1	ssDAF-12 act 1.0
CNc1cccc(-c2ccc(C(C)=O)s2)n1	DAX1 inh-1 4.0 (no result: DAX1 inh-2)
COc1cc2c3c(c1)c(N=NC(N)=S)c(O)n3C(C)(C)C=C2C	DAX1 inh-2 7.1
COC(=O)c1ccc(/C=C/c2nc3ccccc3c(=O)[nH]2)cc1	none
COc1cccc2cc(-c3nc4ccccc4o3)c(=O)oc12	hgDAF-12 ag 11, DAX1 inh-2 4.4
CCOC(=O)c1c(NC(=O)CC)sc(C(=O)N2CCCCC2)c1C	none
CN(C)CCN(C(=O)c1ccc(Br)s1)c1nc2cc3c(cc2s1)OCCO3	none
S=C(Nc1ccc(Br)cc1)OC1CCC12CCC(c1ccccc1)CC2 (stereo unspecified)	none (no result: FXN GAA850 act, DAX1 inh-2)
